# Compounds with a hit are over-represented: about 10% of the library has one in this group of screens.
# BAZ2B block: qHTS Assay for Inhibitors of BAZ2B; AlphaScreen BAZ2B-H3K14Ac peptide displacement; Bromodomain adjacent to zinc finger domain protein 2B (Homo sapiens), Q9UIF8; Potency, µM (series often up to 114 µM), inactives show top-dose activity change, negative = inhibition, hits mostly inhibitors; 4.4% of 360,000 active; note: potency is the fitted concentration of half-maximal effect; % is set by controls: 0 for no effect and ±100 for the full control effect; nearly all actives have a fitted effect of over 60% in size
#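 In this displacement format the biotinylated H3(5-23) peptide acetylated at Lys14 serves as ligand at 50 nM, with BAZ2B at 50 nM in PBS pH 7.4 containing 0.01% Tween-20. Donor and acceptor beads are 10 ug/mL final.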
# JMJD2A Tudor inh: qHTS Assay for Inhibitors of JMJD2A-Tudor Domain; AlphaScreen JMJD2A-Tudor / H3K4me3 peptide binding; Potency, µM (highest dose often 114 µM), for the others: top-dose activity change, negative = inhibition, actives largely listed as inhibitors; AID 504339, 2011; 4.4% of 390,000 active; note: potency is the fitted concentration of half-maximal effect; % is set by controls: 0 for no effect and ±100 for the full control effect; nearly all actives have a fitted effect of over 50% in size
# HP1b chromo inh: HTS for Inhibitors of HP1-beta Chromodomain Interactions with Methylated Histone Tails. Chromobox protein homolog 1 (Homo sapiens), P83916. AlphaScreen HP1-beta / biotin-H3K9me3 peptide binding. Potency, µM (doses to about 114 µM), inactives show at the highest dose activity change, negative = inhibition, hits mostly inhibitors. 0.56% of 390,000 active; note: potency is the fitted concentration of half-maximal effect; nearly all actives have a fitted effect of over 70% in size
#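 AlphaScreen: HP1-beta (50 nM) preformed 30 min with biotin-H3(1-18)K9me3 peptide (50 nM) in PBS pH 7.4, 0.01% Tween-20. Compound added for 30 min at RT, then streptavidin donor/nickel chelate acceptor beads (10 ug/mL) for 30 min.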
# CtBP-E1A inh: qHTS Assay for Inhibitors of the CtBP/E1A Interaction; AlphaScreen GST-E1A/His-CtBP binding, 1536-well; stronger effect = lower value; activity change, % (no concentration beside the values); 0.49% of 340,000 active; in the data active = activity change below about -65%; inconclusive = mostly about -30% to -63%; note: % is set by controls: 0 for no effect and ±100 for the full control effect
#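 In 5 uL wells, 23 nL compound meets equimolar GST-E1A and His-CtBP (5X stock 125 nM each) for 2 h, 37 °C. Beads (5X, 50 ug/mL) then 1 h, 37 °C, dark.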
# G9a block: qHTS Assay for Inhibitors of Histone Lysine Methyltransferase G9a; AID 504332, 2011; 8.8% of 350,000 active; Histone-lysine N-methyltransferase EHMT2 (Homo sapiens), Q96KQ7; Potency, µM (doses to about 102 µM), for the others: at the top dose activity, negative = inhibition, usual class: inhibitors; G9a H3K9 monomethylation, AlphaScreen, 2 h; note: potency is the fitted concentration of half-maximal effect; % is set by controls: 0 for no effect and ±100 for the full control effect; nearly all actives have a fitted effect of over 75% in size
#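 G9a (20 nM) preincubated 15 min RT with compounds, then 500 nM biotinylated H3K9 peptide and 20 uM SAM added; 2 h RT reaction. Monomethyl-H3K9 product detected by AlphaScreen with anti-H3K9me1 antibody, streptavidin donor and anti-rabbit IgG acceptor beads.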
# Six1-Eya2 inh: qHTS Assay for Inhibitors of the Six1/Eya2 Interaction; AID 651725, 2012; AlphaScreen GST-Six1/His-Eya2 binding, biochemical; stronger effect = lower value; 0.56% of 360,000 active; activity change, % (test concentration not listed); in the data active = activity change below about -65%; inconclusive = mostly about -30% to -63%; note: % is set by controls: 0 for no effect and ±100 for the full control effect
#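 GST-Six1 + His-Eya2 (5X stock: 250/500 nM); Tris pH 8.0, 300 mM NaCl, 0.05% BSA, 0.02% Tween 20; GSH donor/Ni acceptor beads; 1 h 37 °C dark; AlphaScreen readout.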
# Starred values were filed as active, the others as inactive; ? = inconclusive; . = not tested or not shown; ! = a repeat was not active; [ ] = remark or other dose. Unless noted, calls come from the whole dose curve; as a rule, active = well fitted inhibition curve with a large enough effect; inconclusive = small, poorly fitted or top-dose-only effect; inactive = no such curve, though single readings can be large or run the other way.
SMILES,BAZ2B block,JMJD2A Tudor inh,HP1b chromo inh,CtBP-E1A inh,G9a block,Six1-Eya2 inh
CCc1ccc(NC(=O)CSC2=Nc3ccccc3C3=NC(CCC(=O)NCCc4ccccc4)C(=O)N23)cc1 (stereo not drawn),-22%,-30%,19%,.,-4%[59 µM],.
O=C(CSc1nnc(NC(=O)c2ccccc2C(=O)O)s1)Nc1ccccc1Cl,12%,-8%[11.4 µM],13%,.,?,19
Cc1ccc(N2C(=O)CCSC23C(=O)N(Cc2ccccc2)c2ccccc23)cc1 (stereo not drawn),-12%[57.1 µM],-31%,-1%,.,-34%[59 µM],.
Cc1ccc(S(=O)(=O)/N=C2/NC(=O)/C(=C/c3ccc(Br)o3)S2)cc1,?,?,-9%,-11,?,5
O=C(CN1C(=O)COc2ccc(S(=O)(=O)N3CCOCC3)cc21)Nc1ccc(F)c(Cl)c1,-20%,-6%,30%,.,-22%[59 µM],.
COCCNC(=O)C1(C(F)(F)F)C/C(=C\Cc2ccccc2)CCCO1 (stereo not drawn),.,-13%,48%,.,.,.
Cn1ccc2cc(S(=O)(=O)N3CCN(C(=O)Nc4ccccc4F)CC3)ccc21,-7%,-5%,8%[57 µM],.,6%[59 µM],.
CCc1ccc2c(c1)N(C[C@H](C)CN(C)C)c1ccccc1S2,.,.,.,.,18µM*,.
CNc1ccc(/C=C/C(=O)c2cccc3ccccc23)cc1[N+](=O)[O-],7.1µM*,8.9µM*,16µM*,1,10µM*,-10
NS(=O)(=O)c1ccc(CCNc2ncnc3c2cnn3-c2cccc(Cl)c2)cc1,-9%,-29%,14%,.,-2%[59 µM],.
Cc1cc(-c2cccc([N+](=O)[O-])c2)nc2ccccc12,-7%,-4%,26%,2,13µM*,-5
CC(=O)NC(=O)COC(=O)c1ccc2ncsc2c1,8%,-15%,38%,1,56µM*,4
Cc1ccc(Sc2c(C)nn(C(C)(C)C)c2OC(=O)CC(C)C)cc1,84%,70%,93%,.,82%[59 µM],.
O=C(O)c1ccc(Cl)c(S(=O)(=O)Nc2ccccc2Cc2ccccc2)c1,2%,-11%,15%,1,79µM*,0
COc1cc(-c2n[nH]c(=S)n2-c2ccccc2C(F)(F)F)cc(OC)c1OC,-16%,?,8%,-20,3.5µM*,-11
COc1ccc(NC(=O)Cn2ccn(Cc3ccccc3)c(=O)c2=O)cc1Cl,?,-34%,15%,.,-3%[59 µM],.
Cc1ccc2cc(C3CC(c4ccco4)=NN3C(=O)CCC(=O)O)c(Cl)nc2c1 (stereo not drawn),-9%,22µM*,?,-2,?,-8
O/N=C/c1cc(Br)ccc1OCc1ccccc1F,.,-9%,107%,1,.,-2
COC(=O)c1ccc(Cl)cc1NC(=O)N(C)CCc1c(C)nn(C)c1C,-15%,-4%,19%,.,2%[59 µM],.
CN1CCN(C2=Cc3ccccc3Sc3cc(F)c(F)cc32)CC1,45µM*,?,?,-20,?,-24
O=c1cc(NCCc2ccccc2)c2ccccc2o1,2%,50µM*,5%,2,3%,9
COc1cccc(OC)c1OCC(O)CN1CCN(c2ccccc2)CC1 (stereo not drawn),-6%,-16%,12%,9,?,32
COC(=O)c1sccc1S(=O)(=O)N(CC(=O)NCc1ccc(C)cc1)c1ccc(C)c(C)c1,-1%,-25%,-15%,.,14%[59 µM],.
O=C1ON=C(c2ccccc2)/C1=C/c1ccco1,40µM*,-36%,12%,23,32µM*,-14
Cc1cc(NCCCn2ccnc2)n2nc(-c3ccc(F)cc3)cc2n1,?,-28%,19%,11,-47%[12.7 µM],-13
SMILES,BAZ2B block,JMJD2A Tudor inh,HP1b chromo inh,CtBP-E1A inh,G9a block,Six1-Eya2 inh
COc1ccc(C=NN=C2c3ccccc3-c3ccccc32)cc1OC,.,13µM*,?,-2,.,?
Cc1oc(C)c2c(=O)ccc3c(c12)OC(N)=C(C#N)C3c1ccccc1Cl (stereo not drawn),?,-3%[11.4 µM],-28%,-9,28µM*,3
CCN(CC)S(=O)(=O)c1ccc(N2CCOCC2)c(NS(=O)(=O)c2ccc(C(C)C)cc2)c1,7%,25µM*,?,-3,21%,-3
N[C@@]1(C(=O)O)CN[C@@H](C(=O)O)C1,.,.,.,.,29%[59 µM],.
Cc1ccc(C)c(N/C(N)=N/c2nc(C)cc(C)n2)c1,-33%,-4%,31%,16,29%[0.501 µM],-8
CCOC(=O)c1c(C)[nH]c(N=Nc2ccccc2Cl)c1C,8.9µM*,16µM*,?,-11,-119%[59 µM],?
Nn1c(Cc2ccc(Br)cc2)n[nH]c1=S,?,7.1µM*,?,7,2.2µM*,6
Cc1sc(N)nc1-c1cccs1,-11%,-21%[57.1 µM],-10%,-2,?,-3
COc1ccc(C/C(C)=N/NS(=O)(=O)c2ccc(Br)cc2)cc1,3%,-17%,30%,-1,25µM*,-2
CCc1ccc[n+](-c2[nH]c(=O)sc2/C=N/NC([S-])=Nc2ccccc2)c1,?,?,-38%,-23,22µM*,?
COc1ccc2c(c1)CC(NC(=O)Nc1ccc(Br)c(C)c1)CO2 (stereo not drawn),3%,-9%,21%[57 µM],.,-12%[59 µM],.
CCCCCCNC(=O)N[C@H](C(=O)NCCC[C@H]1CN2C(=NC[C@H]2C)N1CCC(c1ccccc1)c1ccccc1)C(C)O (stereo partly drawn),20µM*,.,.,.,?,.
CCN(CC)CCNC(=O)c1ccc(NC(=O)c2ccc(C(=O)c3ccccc3)cc2)cc1,-17%,-15%,7%,15,7.1µM*,4
CCCc1ccc(-c2cc(N)n[nH]2)cc1,79µM*,-27%,9%,0,22%,-3
CC1CNCCN1S(=O)(=O)c1cccc2cnccc12 (stereo not drawn),?,-28%,33%,0,11µM*!,1
N#C/C(=C\c1ccc(N2CCOCC2)o1)c1ccccc1,40µM*,?,-14%,11,?,-8
O=c1[nH]c2ccc(N=Cc3c(O)ccc4cc(Br)ccc34)cc2[nH]1,?,45µM*,0%,-9,1.6µM*,-16
CCCOc1ccccc1C(=O)Nc1nc2c(s1)CCCC2,1%,-5%,57%,.,18%[59 µM],.
